Values without a mark were called inactive.

The test system of one assay is Aedes aegypti larvae. In words: larval motility relative to same well at 0 h (fraction); higher = more motile (less active compound), active = 0.4 or less. The note with it: 10 µM; 2 h. Put shortly:
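Compounds at 10 µM (1% v/v DMSO) were applied to about 10 Aedes aegypti larvae per well in 100 µL, with every plate including solvent and larvicide control wells. Motility movies were taken with INVAPP at 0, 2 and 24 h, and results are medians of three independent larval batches. Relative motility is each well's score expressed as a fraction of its own first score.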
In the case of `CCOC(=O)/C=C/[C@H](C[C@@H]1CCNC1=O)NC(=O)[C@H](CC)n1cccc(NC(=O)c2cc(C)on2)c1=O`, the larval motility was 1.27.
Same read-out and setting: the same measure for `Nc1ccc(-c2nc3cc(C(F)(F)F)ccc3n2C23CC4CC(CC(C4)C2)C3)cc1`: 1.1.
Turning to `CS(=O)(=O)c1ccc(Oc2ccc(Cl)cc2)cc1`, the larval motility is 0.907.
Consider `CCNC(=O)Nc1cc(-c2ccccc2)c(-c2cncc(C(=O)O)c2)cn1`, for which the larval motility was 0.236 (active).
For `O=C(O)c1cc(-c2ccccc2)nc2ccccc12`, the larval motility is 0.53.
The same measure, in the same setting: the same measure for `CCCC(=O)OCCc1ccccc1`: 0.51.
`COc1ccc2nc(-c3ccccc3)cc(O)c2c1`: the larval motility was 1.08.
Consider `Oc1cc(-c2cccc3ccccc23)[nH]n1`, for which the larval motility was 0.626.
As for `CCNC(=O)Nc1cn2c(-c3ncc(CC)cn3)cc(-c3cccnc3)cc2n1`, the larval motility is 0.892.
For the compound `CCCCc1ccc(-c2cc(C(=O)O)cc(-c3ccc(Cl)cc3)n2)cc1`, the larval motility was 0.642.
With `CCC(C)NCC(O)Cn1c2ccc(Cl)cc2c2cc(Cl)ccc21` (stereo not given), the larval motility was 0.799.
As to `NC(=O)c1ccc(I)c([N+](=O)[O-])c1`, the larval motility was 0.749.
Consider `CCc1nc2ccccn2c1C(=O)NCc1ccccc1`, for which the larval motility was 1.39.
Same read-out and setting: for `O=C(Nc1nnc(-c2ccc(Cl)cc2)o1)c1nc2ccccc2s1` the value was 0.919; for `COc1ccc(C2CNC(=O)C2)cc1OC1CCCC1` (stereo not given), 0.834; for `CCc1oc2ccccc2c1C(=O)c1ccc(O)cc1`, 1.07.
The same measure, in the same setting: for `CCCc1ccc(-c2cc3cn([C@H]4C[C@H](O)[C@@H](CO)O4)c(=O)nc3o2)cc1` the value was 0.729; for `Cc1cc(CCOc2c(C)cc(-c3nnn(C)n3)cc2C)on1`, 0.857; for `O=S(=O)(Nc1ccc(-n2cccc2)cc1)c1ccc(Cl)c(Cl)c1`, 1.06.
Still for that read-out and setting: for `Oc1ccc2[nH]c(-c3ccccc3)nc2c1` the value was 0.633; for `Cc1ccc(Oc2ccccc2-c2csc(NC3=NCCCN3)n2)c(C)c1`, 0.774; for `O=C(N[C@H](CCS)C(=O)N[C@H](Cc1ccccc1)C(=O)O)c1cc2ccccc2[nH]1`, 1.47.
For the compound `O=c1cc(Nc2ccc3ccccc3c2)[nH]c(=O)[nH]1`, the larval motility was 0.528.
On the same count and under the same terms, for `CCCCCOc1ccc(/C=C2\Oc3c(ccc(O)c3O)C2=O)c(O)c1` the value was 0.621.
With `O=c1ccc2ncc(=O)n3c2n1CC3CN1CCC(NCc2cc3c(cn2)OCCC3)CC1` (stereo not given), the larval motility was 0.641.
With `COc1ccc(NC(=O)CC2Sc3ncnn3C2=O)cc1` (stereo not given), the larval motility was 0.728.
`Oc1c(C(Nc2nc3ccccc3s2)c2ccc(OC(F)F)cc2)ccc2cccnc12` (stereo not given): the larval motility was 0.53.
For the compound `C[C@H](NC(=O)C(=O)Nc1ccccc1C(C)(C)C)C(=O)N[C@@H](CC(=O)O)C(=O)COc1c(F)c(F)cc(F)c1F`, the larval motility was 0.777.
With `O=C(O)c1ccc(-n2nc(-c3ccccc3O)nc2-c2ccccc2O)cc1`, the larval motility is 0.694.
Turning to `O=C(Nc1nnc(-c2ccccc2)o1)c1ccc(F)cc1`, the larval motility is 0.832.
Same read-out and setting: for `CC(=O)O[C@H]1C[C@@]2(C)[C@@H](C[C@@H](O)[C@H]3[C@@]4(C)CC[C@@H](O)[C@@H](C)[C@@H]4CC[C@@]32C)/C1=C(\CCC=C(C)C)C(=O)O` the value was 0.95.
As to `CC(C)(C)c1cccc(-c2nc3cc(C(=N)N)ccc3[nH]2)c1O`, the larval motility was 1.04.
On the same count and under the same terms, for `COc1cc(C(C(=O)NC2CCCCC2)N(C(=O)Cc2c[nH]c3ccccc23)c2ccc(C(C)C)cc2)cc(OC)c1OC` (stereo not given) the value was 1.42; for `COc1ccc(C)cc1NC(=O)c1ccc(S(=O)(=O)N2CCCCC2)cc1`, 1.12.
For `OC(Cn1cncn1)(Cn1cncn1)c1ccc(F)cc1F`, the larval motility was 1.05.
As for `COc1cc(NS(=O)(=O)c2ccc(C)cc2)c2ncccc2c1`, the larval motility is 0.89.
As to `Nc1cccc(-c2nc(N)nc(NC3Cc4ccccc4C3)n2)c1`, the larval motility is 1.08.
In the case of `C/C(=N\NC(=O)C1CC1c1ccccc1)c1ccc(NC(=O)c2ccco2)cc1` (stereo not given), the larval motility was 0.804.
Take `NC(=O)C(c1ccccc1)(c1ccccc1)[C@H]1CCCN(CCc2ccc3c(c2)CCO3)C1`: the larval motility is 0.612.
On the same count and under the same terms, the same measure for `CC(C)Oc1ccc(-c2nc(-c3cccc4c3CC[C@@H]4NCCO)no2)cc1C#N`: 1.2.

The same assay, now with this note: 10 µM; 24 h.
For the compound `CCOC(=O)/C=C/[C@H](C[C@@H]1CCNC1=O)NC(=O)[C@H](CC)n1cccc(NC(=O)c2cc(C)on2)c1=O`, the larval motility is 0.871.
With `Nc1ccc(-c2nc3cc(C(F)(F)F)ccc3n2C23CC4CC(CC(C4)C2)C3)cc1`, the larval motility is 1.22.
On to `CS(=O)(=O)c1ccc(Oc2ccc(Cl)cc2)cc1`, for which the larval motility was 1.02.
Consider `CCNC(=O)Nc1cc(-c2ccccc2)c(-c2cncc(C(=O)O)c2)cn1`, for which the larval motility was 0.433.
Turning to `O=C(O)c1cc(-c2ccccc2)nc2ccccc12`, the larval motility is 0.971.
`CCCC(=O)OCCc1ccccc1`: the larval motility was 0.648.
As for `COc1ccc2nc(-c3ccccc3)cc(O)c2c1`, the larval motility is 0.908.
Turning to `Oc1cc(-c2cccc3ccccc23)[nH]n1`, the larval motility was 0.554.
The same measure, in the same setting: for `CCNC(=O)Nc1cn2c(-c3ncc(CC)cn3)cc(-c3cccnc3)cc2n1` the value was 0.894.
In the case of `CCCCc1ccc(-c2cc(C(=O)O)cc(-c3ccc(Cl)cc3)n2)cc1`, the larval motility is 0.563.
Regarding `CCC(C)NCC(O)Cn1c2ccc(Cl)cc2c2cc(Cl)ccc21` (stereo not given), the larval motility is 1.
The same measure, in the same setting: the same measure for `NC(=O)c1ccc(I)c([N+](=O)[O-])c1`: 0.429.
In the case of `CCc1nc2ccccn2c1C(=O)NCc1ccccc1`, the larval motility was 0.997.
In the case of `O=C(Nc1nnc(-c2ccc(Cl)cc2)o1)c1nc2ccccc2s1`, the larval motility is 1.05.
On to `COc1ccc(C2CNC(=O)C2)cc1OC1CCCC1` (stereo not given), for which the larval motility is 0.959.
Take `CCc1oc2ccccc2c1C(=O)c1ccc(O)cc1`: the larval motility was 1.17.
With `CCCc1ccc(-c2cc3cn([C@H]4C[C@H](O)[C@@H](CO)O4)c(=O)nc3o2)cc1`, the larval motility is 0.902.
In the case of `Cc1cc(CCOc2c(C)cc(-c3nnn(C)n3)cc2C)on1`, the larval motility was 0.768.
As for `O=S(=O)(Nc1ccc(-n2cccc2)cc1)c1ccc(Cl)c(Cl)c1`, the larval motility was 0.808.
As to `Oc1ccc2[nH]c(-c3ccccc3)nc2c1`, the larval motility was 0.514.
Turning to `Cc1ccc(Oc2ccccc2-c2csc(NC3=NCCCN3)n2)c(C)c1`, the larval motility was 0.786.
With `O=C(N[C@H](CCS)C(=O)N[C@H](Cc1ccccc1)C(=O)O)c1cc2ccccc2[nH]1`, the larval motility is 1.56.
Same read-out and setting: the same measure for `O=c1cc(Nc2ccc3ccccc3c2)[nH]c(=O)[nH]1`: 0.778.
With `CCCCCOc1ccc(/C=C2\Oc3c(ccc(O)c3O)C2=O)c(O)c1`, the larval motility was 1.4.
With `O=c1ccc2ncc(=O)n3c2n1CC3CN1CCC(NCc2cc3c(cn2)OCCC3)CC1` (stereo not given), the larval motility was 0.964.
On to `COc1ccc(NC(=O)CC2Sc3ncnn3C2=O)cc1` (stereo not given), for which the larval motility is 0.333 (active).
For `Oc1c(C(Nc2nc3ccccc3s2)c2ccc(OC(F)F)cc2)ccc2cccnc12` (stereo not given), the larval motility is 1.26.
For `C[C@H](NC(=O)C(=O)Nc1ccccc1C(C)(C)C)C(=O)N[C@@H](CC(=O)O)C(=O)COc1c(F)c(F)cc(F)c1F`, the larval motility is 1.23.
As for `O=C(O)c1ccc(-n2nc(-c3ccccc3O)nc2-c2ccccc2O)cc1`, the larval motility is 0.808.
The same measure, in the same setting: the same measure for `O=C(Nc1nnc(-c2ccccc2)o1)c1ccc(F)cc1`: 0.868; for `CC(=O)O[C@H]1C[C@@]2(C)[C@@H](C[C@@H](O)[C@H]3[C@@]4(C)CC[C@@H](O)[C@@H](C)[C@@H]4CC[C@@]32C)/C1=C(\CCC=C(C)C)C(=O)O`: 0.825.
As to `CC(C)(C)c1cccc(-c2nc3cc(C(=N)N)ccc3[nH]2)c1O`, the larval motility was 0.466.
With `COc1cc(C(C(=O)NC2CCCCC2)N(C(=O)Cc2c[nH]c3ccccc23)c2ccc(C(C)C)cc2)cc(OC)c1OC` (stereo not given), the larval motility is 1.32.
The same measure, in the same setting: the same measure for `COc1ccc(C)cc1NC(=O)c1ccc(S(=O)(=O)N2CCCCC2)cc1`: 1.26; for `OC(Cn1cncn1)(Cn1cncn1)c1ccc(F)cc1F`: 0.875; for `COc1cc(NS(=O)(=O)c2ccc(C)cc2)c2ncccc2c1`: 0.666.
Turning to `Nc1cccc(-c2nc(N)nc(NC3Cc4ccccc4C3)n2)c1`, the larval motility was 0.803.
Same read-out and setting: the same measure for `C/C(=N\NC(=O)C1CC1c1ccccc1)c1ccc(NC(=O)c2ccco2)cc1` (stereo not given): 0.958; for `NC(=O)C(c1ccccc1)(c1ccccc1)[C@H]1CCCN(CCc2ccc3c(c2)CCO3)C1`: 0.78; for `CC(C)Oc1ccc(-c2nc(-c3cccc4c3CC[C@@H]4NCCO)no2)cc1C#N`: 1.25.

The record behind these values is the supplement of paper PMC8540655.
